The values that follow come from publication PMC7862700, “An all-to-all approach to the identification of sequence-specific readers for epigenetic DNA modifications on cytosine”.

Test in all cases: DAPPL (digital affinity profiling via proximity ligation, sequencing); 10 mM Tris-HCl pH 7.5, 50 mM NaCl, 1 mM DTT, 4% glycerol, room temperature, 30 min; GST-TFs on glutathione beads, 16-mer random dsDNA library, 0.1% formaldehyde crosslink after washing; high values mean tight binding
Experiment [1] concerns the target T1, FEV (Homo sapiens, UniProt Q99581 1-238).
T1 sequence: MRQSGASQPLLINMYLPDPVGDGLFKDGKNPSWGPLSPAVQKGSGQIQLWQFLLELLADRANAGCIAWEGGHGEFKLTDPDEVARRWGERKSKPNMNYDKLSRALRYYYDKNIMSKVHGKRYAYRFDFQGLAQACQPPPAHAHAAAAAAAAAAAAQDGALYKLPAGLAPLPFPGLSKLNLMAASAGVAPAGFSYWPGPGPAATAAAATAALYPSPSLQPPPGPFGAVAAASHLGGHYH
To be noted: protein: recombinant; tags: N-terminal GST; dsDNA, one strand shown. In short, it runs like this: (§1)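 In yeast, human transcription factors were expressed with a GST fusion, then pulled down on glutathione beads and given DNA barcodes. Pooled with a tag-only sample, they were exposed to 200 nmole of a 16-mer random double-stranded DNA library (Tris/NaCl/DTT/glycerol buffer, room temperature, 30 min), washed, crosslinked with 0.1% formaldehyde, proximity-ligated using BsaI/T4 ligase for 1 h at 37 °C, PCR-amplified and read on an Illumina NextSeq500. Each hexamer's frequency of reads for a factor, divided by the matching frequency for the tag-only sample, gives the binding signal.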

Experiment [2] deals with ETV5 (Homo sapiens, UniProt P41161 1-510). The settings on record: protein: recombinant; tags: N-terminal GST; dsDNA, one strand shown. In short, it runs like this:
as §1

Experiment [3] has as its target HSF1 (Homo sapiens, UniProt Q00613 1-529). To be noted: protein: recombinant; tags: N-terminal GST; chain copies: 3; dsDNA, one strand shown. The procedure, abridged:
as §1

Experiment [4] has as its target T2, SPIC (Homo sapiens, UniProt Q8N5J4 1-248).
T2 sequence: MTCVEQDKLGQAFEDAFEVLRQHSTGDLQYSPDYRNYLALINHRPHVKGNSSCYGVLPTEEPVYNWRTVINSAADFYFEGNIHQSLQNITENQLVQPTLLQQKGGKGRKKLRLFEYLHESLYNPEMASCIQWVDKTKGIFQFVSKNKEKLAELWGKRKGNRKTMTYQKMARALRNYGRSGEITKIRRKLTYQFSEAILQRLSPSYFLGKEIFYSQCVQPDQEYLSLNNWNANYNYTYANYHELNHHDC
The settings on record: protein: recombinant; tags: N-terminal GST; dsDNA, one strand shown. The procedure, abridged: as §1

Experiment [5] addresses ELF4 (Homo sapiens, UniProt Q99607 1-663). The settings on record: protein: recombinant; tags: N-terminal GST; dsDNA, one strand shown. The procedure, abridged: as §1
Experiment [6] addresses T3, ELK4 (Homo sapiens, UniProt P28324-2 1-405).
T3 sequence: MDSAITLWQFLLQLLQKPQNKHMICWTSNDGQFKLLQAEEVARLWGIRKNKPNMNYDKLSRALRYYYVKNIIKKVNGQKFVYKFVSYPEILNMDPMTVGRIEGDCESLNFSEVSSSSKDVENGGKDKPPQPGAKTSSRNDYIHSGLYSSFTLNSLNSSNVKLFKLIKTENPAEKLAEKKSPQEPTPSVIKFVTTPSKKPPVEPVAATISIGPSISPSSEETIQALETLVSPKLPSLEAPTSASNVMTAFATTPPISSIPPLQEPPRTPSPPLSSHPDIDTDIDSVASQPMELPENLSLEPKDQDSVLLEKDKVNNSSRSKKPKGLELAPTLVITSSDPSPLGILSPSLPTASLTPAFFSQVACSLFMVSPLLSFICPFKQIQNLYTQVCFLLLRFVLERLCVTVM
To be noted: protein: recombinant; tags: N-terminal GST; dsDNA, one strand shown. The procedure, abridged:
as §1

Experiment [7] deals with T4, ETV2 (Homo sapiens, UniProt O00321 1-342).
T4 sequence: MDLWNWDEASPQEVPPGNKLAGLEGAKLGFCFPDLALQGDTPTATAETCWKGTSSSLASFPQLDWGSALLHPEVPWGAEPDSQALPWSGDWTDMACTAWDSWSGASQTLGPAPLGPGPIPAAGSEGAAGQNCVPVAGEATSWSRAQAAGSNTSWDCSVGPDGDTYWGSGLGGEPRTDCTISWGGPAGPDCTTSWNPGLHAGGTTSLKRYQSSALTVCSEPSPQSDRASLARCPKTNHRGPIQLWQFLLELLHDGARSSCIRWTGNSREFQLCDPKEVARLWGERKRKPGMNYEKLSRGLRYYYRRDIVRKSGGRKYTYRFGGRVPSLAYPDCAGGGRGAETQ
The settings on record: protein: recombinant; tags: N-terminal GST; dsDNA, one strand shown. The procedure, abridged: as §1

The target in experiment [8] is T5, ELF3 (Homo sapiens, UniProt P78545 1-371).
T5 sequence: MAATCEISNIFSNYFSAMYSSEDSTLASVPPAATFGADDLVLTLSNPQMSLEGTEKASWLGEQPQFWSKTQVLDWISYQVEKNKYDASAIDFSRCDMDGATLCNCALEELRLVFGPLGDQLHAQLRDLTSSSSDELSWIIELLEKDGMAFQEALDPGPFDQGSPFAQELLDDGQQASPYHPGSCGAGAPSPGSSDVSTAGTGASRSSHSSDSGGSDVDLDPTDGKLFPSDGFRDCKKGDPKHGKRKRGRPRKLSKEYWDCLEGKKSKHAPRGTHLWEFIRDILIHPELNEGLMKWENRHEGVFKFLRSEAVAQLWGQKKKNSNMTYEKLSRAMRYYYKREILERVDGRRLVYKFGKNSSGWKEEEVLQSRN
The settings on record: protein: recombinant; tags: N-terminal GST; dsDNA, one strand shown. In short, it runs like this:
as §1

For experiment [9], the target named is CRX (Homo sapiens, UniProt O43186 1-299). The settings on record: protein: recombinant; tags: N-terminal GST; dsDNA, one strand shown. The procedure, abridged: as §1
Experiment [10] addresses ETV1 (Homo sapiens, UniProt P50549 1-477). To be noted: protein: recombinant; tags: N-terminal GST; dsDNA, one strand shown. The procedure, abridged:
as §1

Experiment [11] concerns the target T6, ERF (Homo sapiens, UniProt P50548 1-548).
T6 sequence: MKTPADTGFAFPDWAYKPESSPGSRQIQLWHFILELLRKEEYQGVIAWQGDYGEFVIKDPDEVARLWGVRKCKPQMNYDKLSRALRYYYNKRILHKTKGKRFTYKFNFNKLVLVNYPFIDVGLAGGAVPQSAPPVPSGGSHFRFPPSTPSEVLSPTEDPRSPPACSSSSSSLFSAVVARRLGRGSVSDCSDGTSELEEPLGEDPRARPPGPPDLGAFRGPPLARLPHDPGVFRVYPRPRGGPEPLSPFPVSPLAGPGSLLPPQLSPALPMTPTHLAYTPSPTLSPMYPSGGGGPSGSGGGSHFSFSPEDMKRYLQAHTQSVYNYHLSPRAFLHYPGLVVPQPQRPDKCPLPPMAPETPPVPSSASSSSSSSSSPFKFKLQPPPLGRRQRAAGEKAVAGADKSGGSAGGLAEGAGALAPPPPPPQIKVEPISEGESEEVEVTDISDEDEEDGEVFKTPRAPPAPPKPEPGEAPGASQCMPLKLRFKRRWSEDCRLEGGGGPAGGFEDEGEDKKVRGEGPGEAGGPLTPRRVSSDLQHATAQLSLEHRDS
To be noted: protein: recombinant; tags: N-terminal GST; dsDNA, one strand shown. In short, it runs like this:
as §1

Experiment [12] has as its target T7, ETV3L (Homo sapiens, UniProt Q6ZN32 1-361).
T7 sequence: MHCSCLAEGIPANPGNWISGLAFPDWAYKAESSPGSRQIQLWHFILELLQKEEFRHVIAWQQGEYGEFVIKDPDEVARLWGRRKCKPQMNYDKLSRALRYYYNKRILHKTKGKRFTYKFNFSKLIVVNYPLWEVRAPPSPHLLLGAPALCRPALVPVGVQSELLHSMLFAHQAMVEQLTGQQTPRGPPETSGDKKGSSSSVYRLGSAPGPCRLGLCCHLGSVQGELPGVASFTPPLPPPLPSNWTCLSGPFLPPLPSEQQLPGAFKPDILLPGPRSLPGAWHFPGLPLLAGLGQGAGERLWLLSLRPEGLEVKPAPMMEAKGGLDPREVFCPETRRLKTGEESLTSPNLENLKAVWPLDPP
The settings on record: protein: recombinant; tags: N-terminal GST; dsDNA, one strand shown. The procedure, abridged:
as §1

Experiment [13] deals with T8, ETS2 (Homo sapiens, UniProt P15036 1-469).
T8 sequence: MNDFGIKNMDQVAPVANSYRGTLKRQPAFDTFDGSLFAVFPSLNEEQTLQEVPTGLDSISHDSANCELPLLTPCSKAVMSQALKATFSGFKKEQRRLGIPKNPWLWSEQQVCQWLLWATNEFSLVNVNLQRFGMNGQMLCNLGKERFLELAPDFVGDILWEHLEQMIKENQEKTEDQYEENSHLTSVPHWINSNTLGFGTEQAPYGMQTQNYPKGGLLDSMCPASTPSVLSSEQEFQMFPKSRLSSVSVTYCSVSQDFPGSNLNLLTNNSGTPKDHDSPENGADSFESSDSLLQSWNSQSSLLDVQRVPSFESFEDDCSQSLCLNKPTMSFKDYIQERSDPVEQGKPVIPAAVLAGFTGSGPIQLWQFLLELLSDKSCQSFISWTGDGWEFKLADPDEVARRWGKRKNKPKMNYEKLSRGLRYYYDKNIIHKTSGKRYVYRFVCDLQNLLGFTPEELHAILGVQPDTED
To be noted: protein: recombinant; tags: N-terminal GST; dsDNA, one strand shown. The procedure, abridged: as §1

Experiment [14] addresses T9, SPDEF (Homo sapiens, UniProt O95238 1-335).
T9 sequence: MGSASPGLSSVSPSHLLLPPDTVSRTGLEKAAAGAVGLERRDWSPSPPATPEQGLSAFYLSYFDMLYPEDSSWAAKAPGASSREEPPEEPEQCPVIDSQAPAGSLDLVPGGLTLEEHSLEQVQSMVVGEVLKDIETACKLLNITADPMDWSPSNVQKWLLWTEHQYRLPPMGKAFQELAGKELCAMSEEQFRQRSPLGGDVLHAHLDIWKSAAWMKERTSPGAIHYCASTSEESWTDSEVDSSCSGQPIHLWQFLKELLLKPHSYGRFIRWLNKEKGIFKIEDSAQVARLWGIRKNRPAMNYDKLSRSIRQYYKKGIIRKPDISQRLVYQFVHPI
The settings on record: protein: recombinant; tags: N-terminal GST; dsDNA, one strand shown. In short, it runs like this: as §1

In experiment [15] the target is T10, ETV7 (Homo sapiens, UniProt Q9Y603 1-341).
T10 sequence: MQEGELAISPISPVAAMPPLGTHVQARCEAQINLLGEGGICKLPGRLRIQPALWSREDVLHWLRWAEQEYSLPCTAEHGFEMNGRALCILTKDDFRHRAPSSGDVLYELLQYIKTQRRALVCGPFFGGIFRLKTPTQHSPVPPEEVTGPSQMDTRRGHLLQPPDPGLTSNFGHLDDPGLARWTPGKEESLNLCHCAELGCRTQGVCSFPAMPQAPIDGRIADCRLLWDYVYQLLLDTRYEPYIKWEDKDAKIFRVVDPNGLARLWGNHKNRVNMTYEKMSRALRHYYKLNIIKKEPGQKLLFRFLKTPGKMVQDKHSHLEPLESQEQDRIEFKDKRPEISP
The settings on record: protein: recombinant; tags: N-terminal GST; dsDNA, one strand shown. The procedure, abridged: as §1

Experiment [16] deals with T11, ELF5 (Homo sapiens, UniProt Q9UKW6-2 1-255).
T11 sequence: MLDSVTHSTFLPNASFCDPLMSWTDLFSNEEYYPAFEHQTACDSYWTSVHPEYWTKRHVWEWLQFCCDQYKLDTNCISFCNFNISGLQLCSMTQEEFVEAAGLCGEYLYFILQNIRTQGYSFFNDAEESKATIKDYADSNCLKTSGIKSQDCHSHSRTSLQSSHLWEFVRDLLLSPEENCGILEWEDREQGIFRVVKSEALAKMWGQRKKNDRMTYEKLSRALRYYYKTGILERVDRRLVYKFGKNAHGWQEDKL
The settings on record: protein: recombinant; tags: N-terminal GST; dsDNA, one strand shown. In short, it runs like this: as §1

Experiment [17] has as its target T12, ETV3 (Homo sapiens, UniProt P41162-2 1-143).
T12 sequence: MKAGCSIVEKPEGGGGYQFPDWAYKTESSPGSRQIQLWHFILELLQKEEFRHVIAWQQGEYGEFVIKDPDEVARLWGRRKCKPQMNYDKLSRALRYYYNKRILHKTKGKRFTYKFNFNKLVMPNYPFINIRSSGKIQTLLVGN
To be noted: protein: recombinant; tags: N-terminal GST; dsDNA, one strand shown. The procedure, abridged:
as §1

Experiment [18] deals with ETV6 (Homo sapiens, UniProt P41212 1-452). To be noted: protein: recombinant; tags: N-terminal GST; dsDNA, one strand shown. The procedure, abridged: as §1
ETV6, sequence (P41212 whole entry): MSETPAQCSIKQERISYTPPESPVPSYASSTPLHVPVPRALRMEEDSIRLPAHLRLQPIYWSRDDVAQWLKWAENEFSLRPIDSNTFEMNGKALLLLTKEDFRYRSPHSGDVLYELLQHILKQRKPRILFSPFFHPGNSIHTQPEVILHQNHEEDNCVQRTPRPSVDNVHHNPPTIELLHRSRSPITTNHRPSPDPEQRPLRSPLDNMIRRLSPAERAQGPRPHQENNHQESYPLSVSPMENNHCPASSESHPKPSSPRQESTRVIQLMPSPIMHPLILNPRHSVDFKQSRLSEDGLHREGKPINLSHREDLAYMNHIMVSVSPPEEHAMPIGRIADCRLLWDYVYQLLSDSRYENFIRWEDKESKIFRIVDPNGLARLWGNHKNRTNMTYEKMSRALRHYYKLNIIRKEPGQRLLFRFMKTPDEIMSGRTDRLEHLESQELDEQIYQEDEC

CRX, sequence (O43186 whole entry): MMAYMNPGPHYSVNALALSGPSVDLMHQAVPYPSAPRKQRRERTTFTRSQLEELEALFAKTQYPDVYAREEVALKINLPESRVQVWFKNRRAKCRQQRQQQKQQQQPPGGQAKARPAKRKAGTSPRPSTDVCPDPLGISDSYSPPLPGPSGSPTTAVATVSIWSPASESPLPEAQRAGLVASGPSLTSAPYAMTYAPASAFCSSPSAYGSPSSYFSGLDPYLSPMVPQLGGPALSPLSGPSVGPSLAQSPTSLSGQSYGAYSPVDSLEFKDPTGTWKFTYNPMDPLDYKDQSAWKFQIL
ETV1, sequence (P50549 whole entry): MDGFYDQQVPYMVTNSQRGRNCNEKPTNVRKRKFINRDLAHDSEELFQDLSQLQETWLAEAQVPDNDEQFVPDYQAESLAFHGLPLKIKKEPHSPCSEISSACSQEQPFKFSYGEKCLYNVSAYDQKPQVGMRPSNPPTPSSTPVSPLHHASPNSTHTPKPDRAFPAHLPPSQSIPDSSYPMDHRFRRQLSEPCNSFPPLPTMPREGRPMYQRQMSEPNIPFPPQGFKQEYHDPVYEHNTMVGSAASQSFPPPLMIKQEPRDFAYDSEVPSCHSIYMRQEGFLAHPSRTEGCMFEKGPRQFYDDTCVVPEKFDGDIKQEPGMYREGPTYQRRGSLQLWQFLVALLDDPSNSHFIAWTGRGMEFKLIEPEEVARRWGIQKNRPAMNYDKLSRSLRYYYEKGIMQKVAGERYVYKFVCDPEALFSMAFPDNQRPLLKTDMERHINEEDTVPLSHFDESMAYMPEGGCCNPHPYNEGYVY
ELF4, sequence (Q99607 whole entry): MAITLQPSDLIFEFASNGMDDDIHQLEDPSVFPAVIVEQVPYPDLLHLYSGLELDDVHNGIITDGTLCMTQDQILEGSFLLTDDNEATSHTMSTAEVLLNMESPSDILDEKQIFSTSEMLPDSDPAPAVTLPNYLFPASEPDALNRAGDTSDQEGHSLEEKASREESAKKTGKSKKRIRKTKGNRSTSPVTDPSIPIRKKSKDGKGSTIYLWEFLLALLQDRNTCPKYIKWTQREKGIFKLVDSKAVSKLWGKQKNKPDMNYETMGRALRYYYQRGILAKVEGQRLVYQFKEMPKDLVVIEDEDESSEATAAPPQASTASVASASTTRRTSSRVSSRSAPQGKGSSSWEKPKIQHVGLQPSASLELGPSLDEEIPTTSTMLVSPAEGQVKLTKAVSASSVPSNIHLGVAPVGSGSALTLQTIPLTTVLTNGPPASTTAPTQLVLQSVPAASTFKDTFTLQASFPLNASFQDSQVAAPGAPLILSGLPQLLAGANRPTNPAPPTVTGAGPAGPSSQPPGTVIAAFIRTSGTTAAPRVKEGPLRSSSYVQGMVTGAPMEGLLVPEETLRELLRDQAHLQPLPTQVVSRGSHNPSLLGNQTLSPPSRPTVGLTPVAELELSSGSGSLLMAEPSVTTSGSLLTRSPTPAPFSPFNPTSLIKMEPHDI
ETV5, sequence (P41161 whole entry): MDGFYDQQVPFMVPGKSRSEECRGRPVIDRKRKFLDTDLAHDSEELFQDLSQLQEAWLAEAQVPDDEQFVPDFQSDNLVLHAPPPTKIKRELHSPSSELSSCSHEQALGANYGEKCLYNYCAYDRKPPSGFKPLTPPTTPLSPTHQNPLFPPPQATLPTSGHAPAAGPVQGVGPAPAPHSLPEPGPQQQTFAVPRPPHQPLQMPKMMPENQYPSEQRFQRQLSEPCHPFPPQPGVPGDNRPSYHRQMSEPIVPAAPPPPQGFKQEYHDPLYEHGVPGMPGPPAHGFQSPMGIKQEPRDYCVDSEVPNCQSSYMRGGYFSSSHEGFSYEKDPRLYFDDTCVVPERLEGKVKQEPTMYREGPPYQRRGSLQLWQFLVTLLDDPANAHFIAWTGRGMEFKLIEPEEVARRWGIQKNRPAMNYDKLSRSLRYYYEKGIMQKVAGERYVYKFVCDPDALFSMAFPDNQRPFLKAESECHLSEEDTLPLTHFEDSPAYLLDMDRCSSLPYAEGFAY
HSF1, sequence (Q00613 whole entry): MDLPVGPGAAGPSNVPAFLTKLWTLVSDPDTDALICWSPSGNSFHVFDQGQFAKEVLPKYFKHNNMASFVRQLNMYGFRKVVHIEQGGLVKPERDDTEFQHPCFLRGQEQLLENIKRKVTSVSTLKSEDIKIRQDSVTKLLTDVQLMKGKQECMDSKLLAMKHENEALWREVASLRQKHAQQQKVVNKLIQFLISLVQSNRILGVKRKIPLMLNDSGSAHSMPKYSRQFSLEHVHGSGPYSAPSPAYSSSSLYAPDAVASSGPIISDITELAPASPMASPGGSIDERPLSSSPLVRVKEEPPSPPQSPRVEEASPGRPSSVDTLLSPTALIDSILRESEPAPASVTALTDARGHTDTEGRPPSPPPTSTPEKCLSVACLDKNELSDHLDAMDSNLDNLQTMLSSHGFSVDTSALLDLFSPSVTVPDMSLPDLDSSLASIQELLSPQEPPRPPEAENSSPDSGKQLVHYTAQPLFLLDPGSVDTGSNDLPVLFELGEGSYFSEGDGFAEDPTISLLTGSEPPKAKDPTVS

Consider TTGCGA, for which the binding signal in [1] was 1.08 fold enrichment (6-mer frequency, TF over GST control); in experiment [2] it was 1.15 fold enrichment (6-mer frequency, TF over GST control); in experiment [3], 1.24 fold enrichment (6-mer frequency, TF over GST control); in experiment [4], 1.35 fold enrichment (6-mer frequency, TF over GST control); in experiment [5] it was 1.14 fold enrichment (6-mer frequency, TF over GST control); in experiment [6], 1.11 fold enrichment (6-mer frequency, TF over GST control). Also, the binding signal was 1.1 fold enrichment (6-mer frequency, TF over GST control) in experiment [7]; 1.16 fold enrichment (6-mer frequency, TF over GST control) in experiment [8]; 1.15 fold enrichment (6-mer frequency, TF over GST control) in experiment [9]; 1.15 fold enrichment (6-mer frequency, TF over GST control) in [10]; 1.29 fold enrichment (6-mer frequency, TF over GST control) in experiment [11]; 1.14 fold enrichment (6-mer frequency, TF over GST control) in experiment [12]. For the same sequence, the binding signal in experiment [13] is 1.14 fold enrichment (6-mer frequency, TF over GST control); in [14], 1.11 fold enrichment (6-mer frequency, TF over GST control); in experiment [15], 1.14 fold enrichment (6-mer frequency, TF over GST control); in experiment [16] it was 1.12 fold enrichment (6-mer frequency, TF over GST control); in [17], 1.08 fold enrichment (6-mer frequency, TF over GST control); in [18] it was 1.11 fold enrichment (6-mer frequency, TF over GST control).
